Laboratory results published in publication PMC4336329 (PLoS ONE, 2015).
The whole screen tested about 310,000 compounds, of which about 14,000 (4.5%) showed an effect of 50% or more. The effect is printed as a negative number. The entries come from a sample that favours strong results as a whole.

Molecular target: human ether-à-go-go-related gene (hERG) potassium channel (human, UniProt Q12809)
Test: primary screen, population patch clamp on CHO cells stably expressing hERG; higher = less effect of the substance
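Further: peak tail current of the secondary pulse compared with the same well before compound.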

human ether-à-go-go-related gene (hERG) potassium channel, sequence (Q12809 whole entry, looked up): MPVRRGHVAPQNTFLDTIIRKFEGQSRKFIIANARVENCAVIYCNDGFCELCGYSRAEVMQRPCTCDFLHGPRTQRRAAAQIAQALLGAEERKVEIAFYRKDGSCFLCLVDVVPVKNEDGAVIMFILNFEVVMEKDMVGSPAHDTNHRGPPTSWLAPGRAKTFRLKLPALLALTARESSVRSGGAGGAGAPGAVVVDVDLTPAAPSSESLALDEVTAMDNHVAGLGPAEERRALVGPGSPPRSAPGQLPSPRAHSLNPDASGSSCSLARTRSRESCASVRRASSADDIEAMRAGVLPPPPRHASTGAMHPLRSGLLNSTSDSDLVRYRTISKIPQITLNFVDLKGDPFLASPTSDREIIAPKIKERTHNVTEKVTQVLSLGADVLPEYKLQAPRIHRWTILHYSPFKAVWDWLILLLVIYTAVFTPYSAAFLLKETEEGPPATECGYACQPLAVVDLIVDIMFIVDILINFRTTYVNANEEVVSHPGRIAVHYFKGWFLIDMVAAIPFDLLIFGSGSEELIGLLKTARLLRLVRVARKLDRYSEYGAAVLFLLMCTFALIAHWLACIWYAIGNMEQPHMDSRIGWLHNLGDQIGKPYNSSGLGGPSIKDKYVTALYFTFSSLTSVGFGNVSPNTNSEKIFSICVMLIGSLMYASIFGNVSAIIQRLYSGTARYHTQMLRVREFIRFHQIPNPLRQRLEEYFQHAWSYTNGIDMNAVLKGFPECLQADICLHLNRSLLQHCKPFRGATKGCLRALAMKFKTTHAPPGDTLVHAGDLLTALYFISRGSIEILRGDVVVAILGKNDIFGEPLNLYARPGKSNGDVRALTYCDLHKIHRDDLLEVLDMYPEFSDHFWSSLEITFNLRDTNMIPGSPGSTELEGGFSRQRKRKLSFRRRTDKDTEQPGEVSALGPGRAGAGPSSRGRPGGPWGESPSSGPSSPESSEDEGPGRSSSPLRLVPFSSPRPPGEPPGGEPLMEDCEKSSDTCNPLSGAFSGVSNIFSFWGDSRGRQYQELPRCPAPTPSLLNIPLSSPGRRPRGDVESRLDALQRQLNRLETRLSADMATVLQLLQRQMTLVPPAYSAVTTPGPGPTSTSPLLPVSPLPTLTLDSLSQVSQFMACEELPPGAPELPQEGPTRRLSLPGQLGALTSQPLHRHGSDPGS

| Structure (SMILES) | hERG current change (%, negative = inhibition) at 10uM [%] |
| --- | --- |
| COc1ccc(C)cc1NC(=O)C(NCC(O)c1ccccc1)c1ccccc1.O=C(O)C(=O)O (stereo not shown) | -21.7 |
| COc1ccc(-n2nc(C(=O)NCC(=O)NCc3ccccc3OC)c3ccccc3c2=O)c(OC)c1 | 7.07 |
| CC(=O)N1CCOc2ccc(S(=O)(=O)N3CCC(C(=O)NCc4ccc(F)cc4)CC3)cc21 | 4.09 |
| O=C(CCN1CCN(c2ccccc2)CC1)Nc1ccccc1F | 8.14 |
| COc1ccc(N2CCN(C(=S)NCCc3ccccc3)CC2)cc1 | -5.71 |
| O=C1CCC2S/C(=C/Nc3ccc(C(F)(F)F)cc3)C(=O)N12 (stereo not shown) | -52.2 |
| O=C(Nc1cnn(Cc2ccc(Cl)cc2)c1)c1ccc([N+](=O)[O-])cc1 | -31.4 |
| O=C(Cn1nc(-c2ccccc2)ccc1=O)N1CCCCC1 | -61.6 |
| Cc1ccc(S(=O)(=O)N(Cc2cccc(F)c2)C(=O)N2CCN(C)CC2)cc1 | 33.1 |
| O=C(CSc1nc2nn(-c3ccccc3)c(=O)c-2c2n1CCCCC2)NCCCc1ccccc1 | -63.1 |
| COc1ccc(NC(=O)CSc2nnc(Cc3ccccc3)c(=O)n2N)c(OC)c1 | -18.1 |
| COc1ccc(C)cc1Nc1n[n+](-c2ccccc2)c(-c2ccc(N(C)C)cc2)s1.[Cl-] | -49.3 |
| CC(=O)Nc1ccc(CN(C)CC2CCCN(CCc3cccc(C(F)(F)F)c3)C2)cc1 (stereo not shown) | -68.4 |
| Cc1ccc(S(=O)(=O)N(C)C)cc1NC(=O)COC(=O)Cc1ccsc1 | -79 |
| COc1ccc(CCNC(=O)c2c(N)n(CCN3CCOCC3)c3nc4ccccc4nc23)cc1 | -0.58 |
| CC(C)(C)c1ccc(/C=N/Nc2nncn2N)cc1 | -21.5 |
| COC(=O)[C@@]1(Cc2ccc(OC)cc2)[C@H]2c3cc(C(=O)N4CCCC4)n(CCO)c3C[C@H]2CN1C(=O)c1ccccc1 | -34.9 |
| CC(CC(=O)Nc1ccc(F)cc1F)S(=O)(=O)c1ccc2c(c1)NC(=O)CO2 (stereo not shown) | -9 |
| COC(=O)c1coc(-c2ccc(C)cc2)c1C(=O)OC | 1.6 |
| Cc1cc(Nc2ccccc2)c2c([N+](=O)[O-])ccc(C)c2n1 | -24.7 |

| Structure (SMILES) | hERG current change (%, negative = inhibition) at 10uM [%] |
| --- | --- |
| CC1(OC(=O)CCc2ccccc2)C(=O)C=C2C=C(c3ccc(C#N)cc3)N(c3ccccc3)C=C2C1=O (stereo not shown) | 14.3 |
| O=C(CN1CCN(Cc2ccccc2)CC1)N/N=C/C=C/c1ccccc1[N+](=O)[O-] | -74.2 |
| CC(C)(C)c1ccc(/C=C2/SC(N3CCCC3)=NC2=O)cc1 | -51.1 |
| CC(C)CCN1CCN(Cc2cccn2-c2ccc(Cl)cn2)CC1CCO (stereo not shown) | -64.8 |
| CCOC(=O)c1c(C)[nH]c(C(=O)COC(=O)C23CC4CC(CC(Cl)(C4)C2)C3)c1C | 11.6 |
| CCn1c(SCC(=O)NC2CCCc3ccccc32)nnc1-c1cccs1 (stereo not shown) | -24.6 |
| Cc1ccc(/C=N/Nc2ccc(Cl)nn2)cc1 | -0.808 |
| CSc1nnc2c3ccccc3n(CCc3ccccc3)c2n1 | -12.1 |
| O=C(O)c1ccc(C2SCC(=O)N2Cc2ccccc2)cc1 (stereo not shown) | -0.7 |
| CCOc1ccc(/C=N/NC(=O)c2ccc(F)cc2)cc1CN1CC2CC(C1)c1cccc(=O)n1C2 (stereo not shown) | -53.3 |
| CC(=O)C(=Nc1ccccc1Cl)NNc1ccc(Cl)cc1 | 17.3 |
| COc1ccc(N2CCN(C(CNC(=O)Oc3ccccc3)c3cccnc3)CC2)cc1 (stereo not shown) | -27.5 |
| O=C(NCc1ccccn1)c1ccc(NS(=O)(=O)c2cccc(Cl)c2)cc1 | 7.73 |
| CCCNC(=O)C1CCN(c2ccc(S(=O)(=O)N3CCOCC3)cc2Cl)CC1 | 6.36 |
| CCN1CCN(C(c2cccs2)C(C)NC(=O)Oc2ccccc2)CC1 (stereo not shown) | -38.5 |
| Cc1cc([N+](=O)[O-])ccc1NC(=O)CN1CCN(Cc2ccccc2)CC1 | -73.9 |
| O=C(COc1ccc(Cl)cc1)N(Cc1ccco1)C1CCS(=O)(=O)C1 (stereo not shown) | -20.5 |
| CN=c1sc2ccccc2n1CC(O)COCc1ccco1 (stereo not shown) | -65.4 |
| O=[N+]([O-])c1ccc(N(CC(O)CN2CCCCC2)S(=O)(=O)c2ccccc2)cc1 (stereo not shown) | -74 |
| O=C(CCOc1ccccc1)OCC(=O)c1cc2ccccc2o1 | -10.3 |

| Structure (SMILES) | hERG current change (%, negative = inhibition) at 10uM [%] |
| --- | --- |
| O=C(Nc1cccc(S(=O)(=O)Nc2ccc(Cl)cc2)c1)c1ccc(Cl)nc1 | 19.8 |
| COCCNC(=O)c1cc2ncc(Br)cn2n1 | 5.41 |
| CCN(CC)CCCNC(=O)C1c2ccccc2C(=O)N(CCOC)C1c1ccc(F)cc1 (stereo not shown) | 14.9 |
| O=C(NCCNc1ccc([N+](=O)[O-])cc1)c1ccco1 | -23.7 |
| Fc1ccc(C2c3cccn3CCN2C(=S)Nc2cccc(F)c2)cc1 (stereo not shown) | 6.02 |
| O=C1OC2(CCCCC2)OC(=O)C1=CNc1nccs1 | 3.3 |
| Cc1cc(C)n(Cc2ccc(Cl)cc2Cl)c(=O)c1S(=O)(=O)c1ccccc1 | 14.7 |
| Br.CCCCCCCCn1ccc(=N)cc1 | -27 |
| COc1ccc(N2CCC(N3CCN(C)C(CCO)C3)CC2)cc1 (stereo not shown) | 10.2 |
| Cc1cc(C)nc(N2CCCC(C(=O)NCc3cccc(C(F)(F)F)c3)C2)n1 (stereo not shown) | 16.7 |
| O=C(O)c1cc(-c2cccs2)[nH]n1 | 15.5 |
| C=CCc1c(C)nc(C)nc1N/N=C/c1ccc(F)cc1 | -30.9 |
| O=C(/C=C/c1ccccc1[N+](=O)[O-])NCCCn1ccnc1 | 2.43 |
| O=C(Cn1cc(C(=O)c2ccccc2F)c2ccccc21)NC1CC1 | -4.44 |
| O=C(c1cccnc1)N1CCN(S(=O)(=O)c2ccc(S(=O)(=O)N3CCCC3)cc2)CC1 | 9.65 |
| CCc1nc(C)c(C#N)c2cc(OC)c(OC)cc12 | 1.21 |
| Cc1cccc(C)c1NC(=O)CN(C)C(=O)c1ccccc1Sc1ccccc1C#N | -4.76 |
| COc1nnc(-c2ccc(C)c(S(=O)(=O)NCCO)c2)c2ccccc12 | -14.6 |
